According to PubChem BioAssay AID504710 (Sanford-Burnham Center for Chemical Genomics, 2011):
Values joined by “and” are separate entries in the source; they are usually repeats but may differ in a detail not shown here. Equal values may be shown once. Active and inactive are the calls of the source.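 The calls were made as follows: active = inhibition reaching about 16% in any single replicate (limit read from the data); inactive = the rest.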

target: Hexokinase HKDC1 (Homo sapiens) (UniProt Q2TB90); test: HKDC1 hexokinase inhibitors, confirmation, biochemical, single concentration (AID 504710); details: recombinant HKDC1, G6PDH/diaphorase/resazurin fluorescence; at 20 µM; stronger effect = higher value
Sequence (Q2TB90 whole entry, looked up): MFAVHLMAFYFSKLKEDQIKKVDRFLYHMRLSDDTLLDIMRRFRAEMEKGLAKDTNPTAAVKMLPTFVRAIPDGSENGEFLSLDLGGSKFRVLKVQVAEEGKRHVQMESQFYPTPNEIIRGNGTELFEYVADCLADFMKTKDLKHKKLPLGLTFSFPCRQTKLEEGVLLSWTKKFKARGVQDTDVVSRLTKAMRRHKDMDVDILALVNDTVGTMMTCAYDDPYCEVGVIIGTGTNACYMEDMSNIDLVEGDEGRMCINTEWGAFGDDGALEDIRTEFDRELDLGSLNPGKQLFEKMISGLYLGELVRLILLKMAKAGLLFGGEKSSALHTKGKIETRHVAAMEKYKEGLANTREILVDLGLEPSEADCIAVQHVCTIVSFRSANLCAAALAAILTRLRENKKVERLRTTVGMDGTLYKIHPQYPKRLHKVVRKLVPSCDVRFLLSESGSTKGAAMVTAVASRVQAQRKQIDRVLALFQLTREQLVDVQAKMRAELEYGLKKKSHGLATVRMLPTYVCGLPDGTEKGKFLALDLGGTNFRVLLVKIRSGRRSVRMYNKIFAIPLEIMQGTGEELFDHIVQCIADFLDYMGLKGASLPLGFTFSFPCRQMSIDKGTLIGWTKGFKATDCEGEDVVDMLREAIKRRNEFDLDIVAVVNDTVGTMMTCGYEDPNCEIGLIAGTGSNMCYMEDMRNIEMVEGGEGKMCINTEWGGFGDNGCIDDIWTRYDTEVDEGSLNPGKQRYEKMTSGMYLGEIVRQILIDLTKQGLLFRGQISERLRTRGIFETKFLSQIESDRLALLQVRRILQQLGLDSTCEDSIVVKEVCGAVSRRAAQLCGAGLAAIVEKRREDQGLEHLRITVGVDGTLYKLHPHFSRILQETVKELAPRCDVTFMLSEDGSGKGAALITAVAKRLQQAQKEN

| Structure (SMILES) | inhibition |
| --- | --- |
| COC(=O)c1ccc(CCc2cc(O)c(Br)cc2O)cc1 | 54.2% (active) |
| Cc1nc2c(O)c3c(c(O)c2nc1C)C1C=CC3CC1 | 89.5% (active) |
| C=CCN1C=C2C(=O)C(C)(OC(=O)CCC(=O)OC)C(=O)C(Br)=C2C=C1c1ccc(OC)cc1 (stereo unspecified) | 57.5% (active) |
| NC1=C(Br)C(=O)c2ncccc2C1=O | 50.8% (active) |
| CC(C)(C)c1nnc(N/N=C/c2cc(Br)ccc2O)n(N)c1=O | -48.8% (inactive) |
| COc1ccc2[nH]c3c4c(ccc3c2c1)C(=O)C=CC4=O | 32.9% (active) |
| CC(=NNC(=S)N1CCN(C2CCCCCC2)CC1)c1ccccn1 | -39.9% (inactive) |
| O=C1C(Cl)=C(N2CCC(C(=O)O)CC2)C(=O)c2ccccc21 | 57.2% (active) |
| COc1ccc(OC)c2[nH]c(=O)c(CCNC(=O)c3cc4ccccc4o3)cc12 | 59.6% (active) |
| O=c1c2ccccc2nc2n1CCC2 | 67.1% (active) |
| CC[n+]1c(/C=C2\Sc3ccccc3N2C)ccc2cccc(C)c21 | -37.8% (inactive) |
| CCOC(=O)c1ccc(NC(=O)CSc2ccc(-c3ccccn3)nn2)cc1 | 31.3% (active) |
| COc1ccc(C2=NNC(=Nc3cc(S(=O)(=O)N(C)C)ccc3C)SC2)c(OC)c1 | -120% (inactive) |
| CC(NNC(=S)N1CCN(c2ccccn2)CC1)c1nccc2ccccc12 (stereo unspecified) | -74.7% (inactive) |
| O=S(=O)(O)c1ccc(O)c2cc(Nc3ccccc3)ccc12 | 44.1% (active) |
| O=c1c2ccccc2nc(/C=C/c2cccnc2)n1CCc1ccccc1 | 38.8% (active) |
| Cc1nonc1C(=O)N/N=C/c1ccc(O)cc1O | -33.6% (inactive) |
| CCN(CC)Cc1cc(O)c(CN(CC)CC)cc1O | 41.2% (active) |
| O=C1C(=O)c2c(C(=O)c3ccccc3)coc2-c2ccccc21 | 53.2% (active) |
| COc1cc(N=c2ssnc2Cl)c(OC)cc1Cl | -58.8% (inactive) and -56.9% (inactive) |
| O=C(CSc1nnc(CCCN2C(=O)c3cccc4cccc(c34)C2=O)n1-c1ccccc1)N1CCN(CCO)CC1 | 47.6% (active) |
